In PMC7862700, “An all-to-all approach to the identification of sequence-specific readers for epigenetic DNA modifications on cytosine”:

What was measured:
Experiment in all cases: DAPPL (digital affinity profiling via proximity ligation, sequencing); 10 mM Tris-HCl pH 7.5, 50 mM NaCl, 1 mM DTT, 4% glycerol, room temperature, 30 min; GST-TFs on glutathione beads, 16-mer random dsDNA library, 0.1% formaldehyde crosslink after washing; high values mean tight binding
FEV = molecular target: T1, FEV (Homo sapiens, UniProt Q99581 1-238); settings: protein: recombinant; tags: N-terminal GST; dsDNA, one strand shown
T1 sequence: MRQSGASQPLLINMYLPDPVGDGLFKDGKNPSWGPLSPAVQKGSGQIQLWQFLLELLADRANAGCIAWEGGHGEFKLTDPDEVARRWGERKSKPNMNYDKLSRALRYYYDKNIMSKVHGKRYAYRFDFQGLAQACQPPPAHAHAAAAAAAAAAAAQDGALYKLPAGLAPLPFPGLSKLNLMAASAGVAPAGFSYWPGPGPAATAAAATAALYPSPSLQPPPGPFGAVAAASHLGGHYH
Procedure, shortened: (§1)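 Binding signal is each hexamer's read frequency for a factor divided by its frequency in the tag-only sample. The factors were GST-fused human transcription factors from yeast, captured on glutathione beads, DNA-barcoded and pooled with that sample. Pools were incubated with 200 nmole of a random double-stranded 16-mer DNA library in Tris/NaCl/DTT/glycerol buffer at room temperature for 30 min, then washed, crosslinked with 0.1% formaldehyde, proximity-ligated with BsaI/T4 ligase (1 h, 37 °C), PCR-amplified and sequenced on an Illumina NextSeq500.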

ETV5 = ETV5 (Homo sapiens, UniProt P41161 1-510); settings: protein: recombinant; tags: N-terminal GST; dsDNA, one strand shown
ETV5, sequence (P41161 whole entry): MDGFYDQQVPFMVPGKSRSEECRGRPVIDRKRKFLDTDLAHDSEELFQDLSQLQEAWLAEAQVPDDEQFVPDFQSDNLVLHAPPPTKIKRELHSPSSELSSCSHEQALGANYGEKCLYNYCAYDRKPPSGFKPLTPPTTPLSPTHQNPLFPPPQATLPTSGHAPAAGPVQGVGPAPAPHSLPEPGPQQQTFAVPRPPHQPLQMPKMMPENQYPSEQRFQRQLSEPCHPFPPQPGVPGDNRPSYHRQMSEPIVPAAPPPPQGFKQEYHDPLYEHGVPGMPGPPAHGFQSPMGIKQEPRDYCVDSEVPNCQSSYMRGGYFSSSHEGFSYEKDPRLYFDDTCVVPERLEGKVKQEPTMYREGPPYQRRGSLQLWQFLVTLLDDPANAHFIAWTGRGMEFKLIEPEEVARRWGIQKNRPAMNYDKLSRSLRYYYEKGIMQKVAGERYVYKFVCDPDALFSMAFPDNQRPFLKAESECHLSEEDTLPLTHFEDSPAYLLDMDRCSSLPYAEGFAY
Procedure, shortened: as §1

HSF1 = HSF1 (Homo sapiens, UniProt Q00613 1-529); settings: protein: recombinant; tags: N-terminal GST; chain copies: 3; dsDNA, one strand shown
HSF1, sequence (Q00613 whole entry): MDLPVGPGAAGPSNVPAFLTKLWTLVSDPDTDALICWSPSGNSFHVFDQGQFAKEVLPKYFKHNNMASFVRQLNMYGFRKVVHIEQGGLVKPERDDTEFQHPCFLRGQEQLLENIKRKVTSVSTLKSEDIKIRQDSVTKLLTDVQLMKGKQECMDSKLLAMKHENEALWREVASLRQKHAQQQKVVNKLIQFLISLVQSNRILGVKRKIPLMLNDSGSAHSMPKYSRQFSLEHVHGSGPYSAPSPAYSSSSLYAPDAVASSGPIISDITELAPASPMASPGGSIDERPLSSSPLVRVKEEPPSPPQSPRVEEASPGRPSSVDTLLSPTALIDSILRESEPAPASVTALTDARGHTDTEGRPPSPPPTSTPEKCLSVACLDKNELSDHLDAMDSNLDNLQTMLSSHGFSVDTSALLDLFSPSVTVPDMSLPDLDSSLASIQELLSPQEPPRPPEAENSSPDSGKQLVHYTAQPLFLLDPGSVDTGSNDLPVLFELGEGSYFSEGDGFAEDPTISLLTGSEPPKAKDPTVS
Procedure, shortened: as §1

ELF4 = ELF4 (Homo sapiens, UniProt Q99607 1-663); settings: protein: recombinant; tags: N-terminal GST; dsDNA, one strand shown
ELF4, sequence (Q99607 whole entry): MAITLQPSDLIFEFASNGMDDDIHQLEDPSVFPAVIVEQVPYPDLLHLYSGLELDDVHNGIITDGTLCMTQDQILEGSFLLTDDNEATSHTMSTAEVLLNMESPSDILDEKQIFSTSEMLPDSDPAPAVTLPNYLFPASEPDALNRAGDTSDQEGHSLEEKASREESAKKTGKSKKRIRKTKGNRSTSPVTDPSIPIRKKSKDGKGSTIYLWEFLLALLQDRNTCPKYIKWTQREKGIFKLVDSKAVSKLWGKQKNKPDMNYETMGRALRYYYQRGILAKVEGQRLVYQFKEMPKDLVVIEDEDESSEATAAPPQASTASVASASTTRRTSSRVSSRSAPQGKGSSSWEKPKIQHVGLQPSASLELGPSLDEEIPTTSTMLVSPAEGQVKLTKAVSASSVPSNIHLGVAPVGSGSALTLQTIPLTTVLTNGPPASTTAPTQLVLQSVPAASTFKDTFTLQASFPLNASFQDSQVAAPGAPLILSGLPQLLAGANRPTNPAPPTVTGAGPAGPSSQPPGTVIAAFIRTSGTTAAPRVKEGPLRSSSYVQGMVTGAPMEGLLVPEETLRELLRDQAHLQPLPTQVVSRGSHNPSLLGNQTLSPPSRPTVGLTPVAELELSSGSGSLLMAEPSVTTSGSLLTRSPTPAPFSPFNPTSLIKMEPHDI
Procedure, shortened: as §1

ELK4 = molecular target: T2, ELK4 (Homo sapiens, UniProt P28324-2 1-405); settings: protein: recombinant; tags: N-terminal GST; dsDNA, one strand shown
T2 sequence: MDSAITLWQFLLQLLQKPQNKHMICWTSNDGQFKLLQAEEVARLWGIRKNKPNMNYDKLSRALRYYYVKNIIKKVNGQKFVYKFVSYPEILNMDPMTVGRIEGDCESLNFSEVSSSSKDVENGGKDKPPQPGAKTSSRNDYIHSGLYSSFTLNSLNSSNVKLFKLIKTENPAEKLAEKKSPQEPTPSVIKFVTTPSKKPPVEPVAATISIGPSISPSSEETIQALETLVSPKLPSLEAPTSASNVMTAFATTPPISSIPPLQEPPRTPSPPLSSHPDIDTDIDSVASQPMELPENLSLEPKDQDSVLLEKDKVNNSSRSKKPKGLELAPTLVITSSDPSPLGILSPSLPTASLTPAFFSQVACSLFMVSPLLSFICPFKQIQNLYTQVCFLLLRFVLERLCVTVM
Procedure, shortened: as §1

ETV2 = molecular target: T3, ETV2 (Homo sapiens, UniProt O00321 1-342); settings: protein: recombinant; tags: N-terminal GST; dsDNA, one strand shown
T3 sequence: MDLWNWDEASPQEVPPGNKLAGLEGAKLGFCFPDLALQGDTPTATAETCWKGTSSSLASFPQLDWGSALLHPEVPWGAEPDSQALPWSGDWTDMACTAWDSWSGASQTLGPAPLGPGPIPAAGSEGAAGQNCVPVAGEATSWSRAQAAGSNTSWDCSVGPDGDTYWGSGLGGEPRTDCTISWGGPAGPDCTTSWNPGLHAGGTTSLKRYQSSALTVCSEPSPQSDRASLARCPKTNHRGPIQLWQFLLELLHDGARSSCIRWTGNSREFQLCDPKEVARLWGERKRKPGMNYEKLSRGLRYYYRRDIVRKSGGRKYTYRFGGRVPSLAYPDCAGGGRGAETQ
Procedure, shortened: as §1

ELF3 = molecular target: T4, ELF3 (Homo sapiens, UniProt P78545 1-371); settings: protein: recombinant; tags: N-terminal GST; dsDNA, one strand shown
T4 sequence: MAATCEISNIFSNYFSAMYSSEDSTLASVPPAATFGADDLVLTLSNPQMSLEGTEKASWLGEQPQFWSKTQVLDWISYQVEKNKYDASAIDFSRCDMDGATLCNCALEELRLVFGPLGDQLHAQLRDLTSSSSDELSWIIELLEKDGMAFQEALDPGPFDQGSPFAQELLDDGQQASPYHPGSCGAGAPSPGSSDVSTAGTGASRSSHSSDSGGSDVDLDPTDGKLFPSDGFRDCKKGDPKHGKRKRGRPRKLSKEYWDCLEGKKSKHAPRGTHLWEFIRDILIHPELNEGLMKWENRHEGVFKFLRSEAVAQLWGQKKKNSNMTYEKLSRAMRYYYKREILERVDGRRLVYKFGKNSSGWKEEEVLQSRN
Procedure, shortened: as §1

CRX = CRX (Homo sapiens, UniProt O43186 1-299); settings: protein: recombinant; tags: N-terminal GST; dsDNA, one strand shown
CRX, sequence (O43186 whole entry): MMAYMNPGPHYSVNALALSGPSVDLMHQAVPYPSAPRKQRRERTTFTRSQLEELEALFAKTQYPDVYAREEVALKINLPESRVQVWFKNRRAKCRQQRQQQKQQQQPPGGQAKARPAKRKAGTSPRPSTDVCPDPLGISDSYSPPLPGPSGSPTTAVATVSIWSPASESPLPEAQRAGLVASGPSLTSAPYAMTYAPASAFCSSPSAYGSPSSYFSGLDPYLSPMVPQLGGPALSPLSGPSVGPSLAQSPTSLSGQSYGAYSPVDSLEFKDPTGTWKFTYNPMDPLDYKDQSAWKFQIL
Procedure, shortened: as §1

ETV1 = ETV1 (Homo sapiens, UniProt P50549 1-477); settings: protein: recombinant; tags: N-terminal GST; dsDNA, one strand shown
ETV1, sequence (P50549 whole entry): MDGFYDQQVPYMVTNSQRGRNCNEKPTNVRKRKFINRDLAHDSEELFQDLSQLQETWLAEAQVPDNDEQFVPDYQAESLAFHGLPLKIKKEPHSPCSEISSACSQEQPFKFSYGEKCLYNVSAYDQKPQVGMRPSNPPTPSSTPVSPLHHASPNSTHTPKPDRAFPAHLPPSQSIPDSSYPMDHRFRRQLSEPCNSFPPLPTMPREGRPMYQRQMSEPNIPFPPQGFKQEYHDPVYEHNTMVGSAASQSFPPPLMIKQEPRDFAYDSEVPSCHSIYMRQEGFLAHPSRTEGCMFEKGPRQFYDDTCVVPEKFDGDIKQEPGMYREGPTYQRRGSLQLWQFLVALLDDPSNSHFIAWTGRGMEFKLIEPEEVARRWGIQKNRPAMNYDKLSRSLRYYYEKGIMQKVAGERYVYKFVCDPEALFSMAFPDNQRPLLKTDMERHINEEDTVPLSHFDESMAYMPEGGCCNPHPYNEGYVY
Procedure, shortened: as §1

ERF = molecular target: T5, ERF (Homo sapiens, UniProt P50548 1-548); settings: protein: recombinant; tags: N-terminal GST; dsDNA, one strand shown
T5 sequence: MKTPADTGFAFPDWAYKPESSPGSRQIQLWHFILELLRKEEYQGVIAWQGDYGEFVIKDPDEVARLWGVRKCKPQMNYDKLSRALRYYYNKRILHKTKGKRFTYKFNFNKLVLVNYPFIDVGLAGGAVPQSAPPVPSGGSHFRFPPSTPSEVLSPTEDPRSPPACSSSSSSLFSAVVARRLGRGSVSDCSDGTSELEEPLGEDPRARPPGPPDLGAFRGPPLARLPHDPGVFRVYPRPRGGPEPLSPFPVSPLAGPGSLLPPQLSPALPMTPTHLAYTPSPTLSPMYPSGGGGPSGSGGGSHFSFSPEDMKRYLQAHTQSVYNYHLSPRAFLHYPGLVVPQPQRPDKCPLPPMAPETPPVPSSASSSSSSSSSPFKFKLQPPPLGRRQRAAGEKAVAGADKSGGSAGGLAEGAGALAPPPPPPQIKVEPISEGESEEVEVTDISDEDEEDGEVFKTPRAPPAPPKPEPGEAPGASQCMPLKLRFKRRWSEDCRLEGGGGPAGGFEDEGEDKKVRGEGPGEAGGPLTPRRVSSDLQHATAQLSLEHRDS
Procedure, shortened: as §1

ETV3L = molecular target: T6, ETV3L (Homo sapiens, UniProt Q6ZN32 1-361); settings: protein: recombinant; tags: N-terminal GST; dsDNA, one strand shown
T6 sequence: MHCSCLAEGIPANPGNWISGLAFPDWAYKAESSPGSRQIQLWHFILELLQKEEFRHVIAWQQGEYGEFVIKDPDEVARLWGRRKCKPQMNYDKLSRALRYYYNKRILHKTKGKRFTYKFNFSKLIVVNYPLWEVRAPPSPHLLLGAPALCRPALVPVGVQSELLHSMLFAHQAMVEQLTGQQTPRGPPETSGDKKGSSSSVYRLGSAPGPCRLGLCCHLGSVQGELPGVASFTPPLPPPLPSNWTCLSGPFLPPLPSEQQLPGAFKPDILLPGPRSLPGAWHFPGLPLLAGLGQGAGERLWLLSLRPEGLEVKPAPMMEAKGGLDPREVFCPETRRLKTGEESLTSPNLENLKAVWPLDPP
Procedure, shortened: as §1

ETS2 = molecular target: T7, ETS2 (Homo sapiens, UniProt P15036 1-469); settings: protein: recombinant; tags: N-terminal GST; dsDNA, one strand shown
T7 sequence: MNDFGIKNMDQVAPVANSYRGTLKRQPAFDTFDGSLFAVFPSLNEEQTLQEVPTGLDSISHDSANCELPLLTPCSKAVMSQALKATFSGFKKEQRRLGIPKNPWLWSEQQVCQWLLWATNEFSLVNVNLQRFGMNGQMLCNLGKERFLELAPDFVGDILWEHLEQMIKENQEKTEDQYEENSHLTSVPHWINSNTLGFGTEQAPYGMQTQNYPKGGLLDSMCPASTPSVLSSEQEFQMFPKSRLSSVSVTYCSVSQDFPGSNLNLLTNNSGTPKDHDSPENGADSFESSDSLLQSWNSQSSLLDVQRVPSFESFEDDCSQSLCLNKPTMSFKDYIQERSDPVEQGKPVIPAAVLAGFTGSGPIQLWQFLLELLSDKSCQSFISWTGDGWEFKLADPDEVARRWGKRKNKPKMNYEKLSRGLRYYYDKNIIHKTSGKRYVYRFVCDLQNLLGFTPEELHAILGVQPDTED
Procedure, shortened: as §1

ETV7 = molecular target: T8, ETV7 (Homo sapiens, UniProt Q9Y603 1-341); settings: protein: recombinant; tags: N-terminal GST; dsDNA, one strand shown
T8 sequence: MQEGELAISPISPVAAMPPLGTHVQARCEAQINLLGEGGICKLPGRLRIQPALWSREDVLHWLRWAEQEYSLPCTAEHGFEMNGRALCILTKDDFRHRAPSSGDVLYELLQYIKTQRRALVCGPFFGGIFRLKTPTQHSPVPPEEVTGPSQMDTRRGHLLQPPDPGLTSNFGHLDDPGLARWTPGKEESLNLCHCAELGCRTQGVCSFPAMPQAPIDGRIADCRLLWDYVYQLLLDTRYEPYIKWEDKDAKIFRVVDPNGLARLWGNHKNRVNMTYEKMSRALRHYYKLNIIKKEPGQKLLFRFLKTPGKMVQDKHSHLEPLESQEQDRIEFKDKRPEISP
Procedure, shortened: as §1

ELF5 = molecular target: T9, ELF5 (Homo sapiens, UniProt Q9UKW6-2 1-255); settings: protein: recombinant; tags: N-terminal GST; dsDNA, one strand shown
T9 sequence: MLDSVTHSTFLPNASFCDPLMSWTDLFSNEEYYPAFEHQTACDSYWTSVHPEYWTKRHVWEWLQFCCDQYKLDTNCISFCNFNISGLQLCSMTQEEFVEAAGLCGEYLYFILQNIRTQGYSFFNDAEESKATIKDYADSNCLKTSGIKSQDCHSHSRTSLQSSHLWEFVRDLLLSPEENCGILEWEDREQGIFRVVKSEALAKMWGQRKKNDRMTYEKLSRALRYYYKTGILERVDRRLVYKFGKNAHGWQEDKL
Procedure, shortened: as §1

ETV3 = molecular target: T10, ETV3 (Homo sapiens, UniProt P41162-2 1-143); settings: protein: recombinant; tags: N-terminal GST; dsDNA, one strand shown
T10 sequence: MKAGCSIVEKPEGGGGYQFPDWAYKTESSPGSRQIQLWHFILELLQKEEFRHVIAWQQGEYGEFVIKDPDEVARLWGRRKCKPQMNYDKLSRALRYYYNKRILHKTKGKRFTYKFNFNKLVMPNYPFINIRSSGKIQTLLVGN
Procedure, shortened: as §1

ETV6 = ETV6 (Homo sapiens, UniProt P41212 1-452); settings: protein: recombinant; tags: N-terminal GST; dsDNA, one strand shown
ETV6, sequence (P41212 whole entry): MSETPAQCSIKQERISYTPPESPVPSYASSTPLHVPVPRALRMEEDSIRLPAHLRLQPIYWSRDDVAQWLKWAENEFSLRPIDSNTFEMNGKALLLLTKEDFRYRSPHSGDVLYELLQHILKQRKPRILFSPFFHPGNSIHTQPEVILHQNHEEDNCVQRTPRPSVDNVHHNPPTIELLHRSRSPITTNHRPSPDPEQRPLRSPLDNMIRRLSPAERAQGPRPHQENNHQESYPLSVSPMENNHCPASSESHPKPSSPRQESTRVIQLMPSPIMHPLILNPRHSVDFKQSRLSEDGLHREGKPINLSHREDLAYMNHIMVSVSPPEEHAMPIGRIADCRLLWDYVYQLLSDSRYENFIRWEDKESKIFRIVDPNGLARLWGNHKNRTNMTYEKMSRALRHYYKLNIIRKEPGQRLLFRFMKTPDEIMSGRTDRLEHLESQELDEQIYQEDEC
Procedure, shortened: as §1

SPDEF = molecular target: T11, SPDEF (Homo sapiens, UniProt O95238 1-335); settings: protein: recombinant; tags: N-terminal GST; dsDNA, one strand shown
T11 sequence: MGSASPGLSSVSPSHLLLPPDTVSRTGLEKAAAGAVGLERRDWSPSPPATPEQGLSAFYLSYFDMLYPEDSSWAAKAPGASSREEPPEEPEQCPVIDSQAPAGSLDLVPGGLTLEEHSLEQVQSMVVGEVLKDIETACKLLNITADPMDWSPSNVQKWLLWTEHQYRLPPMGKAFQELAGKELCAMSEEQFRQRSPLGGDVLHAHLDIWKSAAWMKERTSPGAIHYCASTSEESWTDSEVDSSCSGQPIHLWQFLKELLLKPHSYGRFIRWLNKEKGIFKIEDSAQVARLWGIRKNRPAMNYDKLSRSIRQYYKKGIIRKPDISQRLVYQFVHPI
Procedure, shortened: as §1

| Sequence | binding signal (FEV) | binding signal (ETV5) | binding signal (HSF1) | binding signal (ELF4) | binding signal (ELK4) | binding signal (ETV2) | binding signal (ELF3) | binding signal (CRX) | binding signal (ETV1) | binding signal (ERF) | binding signal (ETV3L) | binding signal (ETS2) | binding signal (ETV7) | binding signal (ELF5) | binding signal (ETV3) | binding signal (ETV6) | binding signal (SPDEF) |
| --- | --- | --- | --- | --- | --- | --- | --- | --- | --- | --- | --- | --- | --- | --- | --- | --- | --- |
| AGCTGC | 1.15 fold enrichment (6-mer frequency, TF over GST control) | 1.06 fold enrichment (6-mer frequency, TF over GST control) | 1.04 fold enrichment (6-mer frequency, TF over GST control) | 1.16 fold enrichment (6-mer frequency, TF over GST control) | 1.11 fold enrichment (6-mer frequency, TF over GST control) | 1.22 fold enrichment (6-mer frequency, TF over GST control) | 1.08 fold enrichment (6-mer frequency, TF over GST control) | 1.13 fold enrichment (6-mer frequency, TF over GST control) | 1.18 fold enrichment (6-mer frequency, TF over GST control) | 1.17 fold enrichment (6-mer frequency, TF over GST control) | 1.07 fold enrichment (6-mer frequency, TF over GST control) | 1.17 fold enrichment (6-mer frequency, TF over GST control) | 1.16 fold enrichment (6-mer frequency, TF over GST control) | 1.06 fold enrichment (6-mer frequency, TF over GST control) | 1.16 fold enrichment (6-mer frequency, TF over GST control) | 1.11 fold enrichment (6-mer frequency, TF over GST control) |  |
| ACAAAA | 1.19 fold enrichment (6-mer frequency, TF over GST control) | 1.17 fold enrichment (6-mer frequency, TF over GST control) | 1.09 fold enrichment (6-mer frequency, TF over GST control) | 1.16 fold enrichment (6-mer frequency, TF over GST control) | 1.15 fold enrichment (6-mer frequency, TF over GST control) | 1.11 fold enrichment (6-mer frequency, TF over GST control) | 1.04 fold enrichment (6-mer frequency, TF over GST control) | 1.05 fold enrichment (6-mer frequency, TF over GST control) | 1.13 fold enrichment (6-mer frequency, TF over GST control) | 1.18 fold enrichment (6-mer frequency, TF over GST control) | 1.2 fold enrichment (6-mer frequency, TF over GST control) | 1.2 fold enrichment (6-mer frequency, TF over GST control) | 1.15 fold enrichment (6-mer frequency, TF over GST control) | 1.21 fold enrichment (6-mer frequency, TF over GST control) | 1.13 fold enrichment (6-mer frequency, TF over GST control) | 1.17 fold enrichment (6-mer frequency, TF over GST control) | 1.11 fold enrichment (6-mer frequency, TF over GST control) |
